Most compounds without a hit are left out; they make up all but 27% or so of the library.
CYP2C9 inh: blockers of cytochrome P450 2C9 activity – biochemical, luminescence, ADME assay, primary screen; P11712; CYP2C9 Supersomes, luciferin-H conversion; inhibition, % at 5 µM; 96,000 compounds, 20% hits;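 active = blocking of liver enzyme CYP2C9 beyond about 50% at 5 µM, limit read from the data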
CYP2C19 act: human CYP2C19 activators, primary screen, biochemical, luminescence; Cytochrome P450 2C19 (Homo sapiens), P33261; recombinant CYP2C19, luciferin-H EGE luminescence; active compounds read high; 0 = fully inhibited enzyme, 1 = untreated enzyme; activation factor at 5 µM; AID 1025, 2008; 96,000 tested, under 10 active;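 active = activation factor of at least 2 at 5 µM in the primary screen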;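 also: 0 = wells with 2.5 mM tranylcypromine and 1 = vehicle-only wells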
Cav32 inh: Cav3.2 calcium influx blockers – cell-based, Fluo-4 calcium fluorescence, FDSS, MLSMR library, primary screen; Voltage-dependent T-type calcium channel subunit alpha-1H (Homo sapiens), O95180; Cav3.2-expressing cells; active compounds read low; B-score at 10 µM; 100,000 compounds, 4% hits; AID 449739, 2010;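 active = single-dose well whose peak fluorescence ratio is a statistical outlier from its plate by either plate-standardised score or position-corrected B-score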
CYP2C9 activ: human CYP2C9 activators, primary screen, biochemical, luminescence; activation factor at 5 µM; recombinant CYP2C9, luciferin-H conversion; active compounds read high; factor 1 = untreated enzyme, 0 = blocked; 96,000 compounds, 1.4% hits; Cytochrome P450 2C9 (Homo sapiens), P11712;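 active = activation factor of 2 or more for CYP2C9 at a 5 µM dose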;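 also: 0 = sulfaphenazole-blocked wells and 1 = vehicle-only wells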
CYP2C19 inhib: blockers of cytochrome P450 2C19 activity – biochemical, luminescence, ADME assay, primary screen; CYP2C19 Supersomes, luciferin-H EGE luminescence, 30 min; 96,000 compounds, 21% hits; inhibition, % at 5 µM; AID 778, 2007;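 active = CYP2C19 inhibition above a set limit at 5 µM in the primary screen, cut at about 50% in these data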;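 also: plate controls were negative control wells for no effect and 2.5 mM tranylcypromine positive control for full effect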
Active calls of the source: *; · = no result given.

SMILES	CYP2C9 inh	CYP2C19 act	Cav32 inh	CYP2C9 activ	CYP2C19 inhib
Clc1ccccc1C1SCC2Nc3ccccc3CN21 (stereo not drawn)	53*	0.1	-0.95	0.5	87*
CCn1cc(SCC(=O)NCC2CCCO2)c2ccccc21 (stereo not drawn)	·	·	0.19	·	·
O=c1[nH]c2ccc(S(=O)(=O)N3CCN(c4ccccc4)CC3)cc2[nH]c1=O	13	0.6	0.23	0.9	38
O=C(c1ccc(Cl)c(Cl)c1)c1cc(-c2ccccn2)c(N2CCOCC2)s1	65*	0.7	0.87	0.3	30
O=C(CN1CCCCCC1)NCCc1ccc(F)cc1	15	0.3	1.3	0.8	66*
COc1ccc(NC(=O)CN2CCC3(O)CCCCC3C2c2cc(OC)ccc2OC)cc1 (stereo not drawn)	80*	0.3	0.014	0.2	71*
COc1ccc(/C=N/NC(=O)C(Cc2c[nH]c3ccccc23)NC(=O)OCC(C)C)cc1[N+](=O)[O-] (stereo not drawn)	24	1	·	0.8	-1
CCc1ccc(OCc2nnc(SCC(=O)N3CCN(c4ccccc4)CC3)o2)cc1	·	·	-0.88	·	·
Cn1c(Oc2ccccc2NCc2cccc(Br)c2)cc(=O)n(C)c1=O	41	0.6	-8.1*	0.6	45
Cc1ccc(CN2C(=O)CCSc3ccc(Cl)cc32)cc1	17	0.6	-4.9*	0.8	36
Cc1oc(-c2ccc(Cl)cc2)nc1CN1CCC(C(=O)NCCCN2CCOCC2)CC1	-8	1.1	0.74	1.1	-14
CCn1ncc(/C=N/NS(=O)(=O)c2ccc(Cl)cc2)c1C	88*	0.3	0.38	0.1	67*
CC(=O)Nc1ccc(C(=O)OCc2ccc(Cl)cc2)cc1	75*	0.4	-0.073	0.2	63*
CCOC(=O)c1cccc(NC(=O)CSc2nnc(-c3ccoc3C)n2CC)c1	70*	0.6	0.45	0.3	43
CC(C(=O)Nc1cccc([N+](=O)[O-])c1)n1nnc2ccccc21 (stereo not drawn)	79*	0.5	0.075	0.2	53*
COc1ccc(OCCn2cncn2)cc1	-13	1	0.7	1.1	-2
O=c1cc2c(nn1Cc1c(Cl)cccc1Cl)-c1ccccc1CC2	50*	0.6	-0.74	0.5	36
C[C@@H]1CCC[C@]2(O[C@@H](CCO)C[C@@H](O)[C@@H]2O)O1	·	·	0.057	·	·
CCOC(=O)c1cccc(NC(=O)CCS(=O)(=O)c2cccc3nsnc23)c1	72*	0.2	·	0.3	77*
CN(C[C@H](Cc1ccccc1)N(C[C@H](c1ccccc1)N(CCc1ccccc1)N=O)N=O)N=O	·	·	-1	·	·
COc1ccc(-n2nc(C(=O)Nc3ccc4c(c3)OCO4)c3ccccc3c2=O)c(OC)c1	48	0.9	·	0.5	10
Cc1cc(C)n(-c2nc3ccccc3[nH]c2=O)n1	·	·	0.7	·	·
O=C(c1ccccc1NS(=O)(=O)c1ccc(Br)s1)N1CCOCC1	-12	0.6	0.32	1.1	45
O=c1[nH][nH]c(C(F)(F)F)c1C=NCc1cccc(Cl)c1	34	0.3	-0.0086	0.7	68*
CSc1nc2c(c(-c3ccccc3)c1C#N)CCC2	·	·	-0.81	·	·
SMILES	CYP2C9 inh	CYP2C19 act	Cav32 inh	CYP2C9 activ	CYP2C19 inhib
CCc1nnc(NC(=O)[C@@H]2CCCN2S(=O)(=O)c2ccc3c(c2)OCCO3)s1	45	0.8	0.4	0.6	16
COCCNC(=O)CSc1nnc2c(Cl)cc(Cl)cn12	22	0.9	-0.094	0.8	8
N#Cc1cn(Cc2cccc(Cl)c2)c2ccccc12	93*	0.1	-4.1	0.1	93*
CCCCn1nc2cc(C(=O)NCC34CC5CC(CC(C5)C3)C4)ccc2c1OCC	71*	0.7	-0.82	0.3	26
CO/N=C(\c1nonc1N)N1CCN(c2ccc(Cl)cc2[N+](=O)[O-])CC1	76*	0.2	·	0.2	77*
O=C(O)c1[nH]c2ccccc2c1NS(=O)(=O)Cc1ccccc1	27	1	0.006	0.7	5
CCCS(=O)(=O)N1CCCC(C(=O)NCCc2ccc(Cl)cc2)C1 (stereo not drawn)	56*	0.7	-0.35	0.4	28
C=CCn1c(N)c(C(=O)Nc2cccc(C)c2)c2nc3ccccc3nc21	17	1.1	-0.074	0.8	-7
Cc1nonc1NC(=O)CSc1nnc(-c2ccoc2C)n1C	-10	0.9	-0.86	1.1	7
CC(=O)Nc1nc2ccccc2n1Cc1ccccc1C	13	0.2	0.15	0.9	82*
O=C(Nc1ccc2c(c1)OCO2)C1CCN(S(=O)(=O)c2cccs2)CC1	36	0.7	0.32	0.6	29
Cc1ccc(Cn2nnc3c(=O)n(Cc4ccccc4C)cnc32)cc1	-62	1	0.028	1.6	0
O=C1NC(=O)c2cc(NC(=O)C3CCCO3)ccc21 (stereo not drawn)	86*	0.6	0.19	0.1	37
CCOC(=O)c1cnc(SCC(=O)Nc2ccc(NC(C)=O)c(OC)c2)nc1N	40	0.9	1.4	0.6	11
CCN(c1cccc(C)c1)S(=O)(=O)c1cnc[nH]1	98*	0	-0.98	0	97*
C[C@@H]1CCC[C@]2(O[C@H](CCO)C[C@@H](O)[C@@H]2O)O1	·	·	-0.088	·	·
CC(=O)Nc1ccc(OCC(=O)c2ccc(C)cc2C)cc1	-2	0.3	-1.6	1	72*
COc1ccc(S(=O)(=O)N2CCN(CC(=O)Nc3cc(C(F)(F)F)ccc3Cl)CC2)cc1	·	·	1.3	·	·
Cc1nonc1OC(C)CNc1ccc([N+](=O)[O-])cc1 (stereo not drawn)	63*	0	-2	0.4	98*
C=CCN(C(=O)c1cccc(S(=O)(=O)N2CCN(C)CC2)c1)c1nc(-c2ccccc2)cs1	77*	0.2	·	0.2	79*
CCC(NS(=O)(=O)c1ccc(C)cc1)C(=O)Nc1ccc(NC(C)=O)cc1 (stereo not drawn)	46	0.3	-0.17	0.5	70*
Cc1cccc(C(=O)NCc2nnc(SCC(=O)N3CCN(c4ccccc4)CC3)n2C)c1	·	·	-0.38	·	·
CCSc1nnc(NC(=O)c2c(-c3ccccc3Cl)noc2C)s1	95*	0	0.36	0.1	100*

Source: PubChem BioAssay
